# CYP2C19 inh – human CYP2C19 inhibition; P33261; CYP2C19 Supersomes, luciferin-H EGE luminescence, 30 min; inhibition, % at 5 µM; actives 21% (n = 96,000);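 active means CYP2C19 inhibition above a set limit at 5 µM in the primary screen, cut at about 50% in these data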;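 further: plate controls were negative control wells for no effect and 2.5 mM tranylcypromine positive control for full effect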
# Target sequence (P33261 whole entry, looked up): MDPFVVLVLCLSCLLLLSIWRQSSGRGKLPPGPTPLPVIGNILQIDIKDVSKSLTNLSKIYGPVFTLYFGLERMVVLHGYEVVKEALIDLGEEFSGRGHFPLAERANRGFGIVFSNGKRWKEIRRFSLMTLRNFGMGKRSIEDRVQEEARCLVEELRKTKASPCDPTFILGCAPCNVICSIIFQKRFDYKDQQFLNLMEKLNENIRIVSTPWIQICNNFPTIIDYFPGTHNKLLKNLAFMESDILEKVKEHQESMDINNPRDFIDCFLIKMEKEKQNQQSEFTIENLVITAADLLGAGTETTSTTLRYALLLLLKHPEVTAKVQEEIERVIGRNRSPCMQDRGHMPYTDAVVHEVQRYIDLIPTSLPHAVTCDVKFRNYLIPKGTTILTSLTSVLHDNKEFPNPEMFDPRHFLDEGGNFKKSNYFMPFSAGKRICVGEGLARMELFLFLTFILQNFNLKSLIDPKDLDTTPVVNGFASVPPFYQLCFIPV
# CYP2C9 activ – CYP2C9 (human) activation | recombinant CYP2C9, luciferin-H conversion, luminescence; hits give high values; factor 1 = untreated enzyme, 0 = blocked | actives 1.4% (n = 96,000) | P11712 | activation factor at 5 µM;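 active means activation factor of 2 or more for CYP2C9 at a 5 µM dose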;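 further: 0 = sulfaphenazole-blocked wells and 1 = vehicle-only wells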
# Cav3 T inh – blocks human Cav3.2 T-type calcium channel; O95180; Cav3.2-expressing cells, Fluo-4 calcium fluorescence FDSS; hits give low values; B-score at 10 µM; actives 4% (n = 100,000); AID 449739;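 active means single-dose well whose peak fluorescence ratio is a statistical outlier from its plate by either plate-standardised score or position-corrected B-score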
# CYP2C9 inhib – blocks human cytochrome P450 2C9; actives 20% (n = 96,000); P11712; CYP2C9 Supersomes, luciferin-H conversion, luminescence; AID 777; inhibition, % at 5 µM;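 active means blocking of liver enzyme CYP2C9 beyond about 50% at 5 µM, limit read from the data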
# CYP2C19 activ – increases human CYP2C19 enzyme activity. activation factor at 5 µM. recombinant CYP2C19, luciferin-H EGE luminescence; hits give high values; 0 = fully inhibited enzyme, 1 = untreated enzyme. 96,000 tested, under 10 active. P33261;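 active means activation factor of at least 2 at 5 µM in the primary screen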;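 further: 0 = wells with 2.5 mM tranylcypromine and 1 = vehicle-only wells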
# Active calls of the source: *; / = no result given. Rows were chosen to be rich in hits. Some 27% of all compounds tested hit in one or more screens of this group.
SMILES,CYP2C19 inh,CYP2C9 activ,Cav3 T inh,CYP2C9 inhib,CYP2C19 activ
Cc1csc(NC(=O)c2ccoc2C)n1,100*,0.2,0.38,80*,0
O=C(NCCc1ccccc1)c1cccnc1,-1,1,0.25,-5,1
Nc1nc(CN2CCCCCC2)nc(Nc2ccccc2)n1,11,1,0.42,1,0.9
C(=N\n1cncn1)/c1ccc(N2CCOCC2)cc1,63*,0.6,0.66,39,0.4
O=C(CCn1nnc(-c2cccs2)n1)NC1CCCCC1,76*,1.3,0.65,-32,0.2
Cc1c(NC(=O)c2noc3c2CCc2ccccc2-3)c(=O)n(-c2ccccc2)n1C,/,/,-1.2,/,/
CC(=Nc1ccc(C)c(C)c1)C1=C(O)CCC1=O,54*,0.7,-0.012,34,0.5
O=C(CS(=O)(=O)c1c[nH]c2ccccc12)N1CCCCC1,64*,1.1,-0.44,-10,0.4
O=C(CN1CCN(CC(=O)Nc2ccccc2Cl)CC1)Nc1ccc2c(c1)OCCO2,91*,0.5,-0.22,51*,0.1
CCOc1ccccc1N1CCN(C(=O)C2c3ccccc3Oc3ccccc32)CC1,78*,0.2,-3.3,85*,0.2
CCOc1cc(N(CC)CC)ccc1/C=C(/C#N)c1nc2ccccc2[nH]1,56*,0.2,/,77*,0.4
CCC(C)(C)n1nnnc1C(c1ccc(OC)c(OC)c1)N1CCN(c2ccc(OC)cc2)CC1 (centres undefined),57*,0.1,0.39,88*,0.4
COC(=O)c1cc(OC)c(OC)cc1NC(=O)Cc1ccccc1[N+](=O)[O-],20,1,-0.073,-1,0.8
Cc1ccc(S(=O)(=O)/C(C#N)=C/c2c[nH]c3ccccc23)cc1,-13,2.1*,0.26,-106,1.1
O=C(NCc1cccnc1)C1CCN(S(=O)(=O)N2CCOCC2)CC1,13,1,0.42,3,0.9
Cc1ccccc1CNc1ccc(C(CC(N)=O)NC(=O)c2ccccc2)cc1[N+](=O)[O-] (centres undefined),/,/,0.45,/,/
CCOC(=O)C1CCCN(C(=S)Nc2ccc(C)cc2C)C1 (centres undefined),84*,0.6,0.54,36,0.2
CCCCC(=O)N(c1ccc(OCC)cc1)C1C=CS(=O)(=O)C1 (centres undefined),36,0.8,-0.055,19,0.6
COC(=O)c1ccc(/C=N/OCC(=O)NC2CCCCCCC2)cc1,16,0.4,-2.9,65*,0.8
CN(c1ccccc1C(=O)Nc1ccc2c(c1)OCO2)S(C)(=O)=O,/,/,0.06,/,/
CC1CC(=O)C2=C(C1)Nc1ccccc1N(C(=O)COc1ccccc1)C2c1ccco1 (centres undefined),56*,0.5,/,48,0.4
COc1ccc(OC)c2c1CC(C)(C)NC2=O,-12,0.9,-0.004,5,1.1
Cn1cc(Br)c(C(=O)N2CCN(c3cccc(Cl)c3)CC2)n1,/,/,-0.78,/,/
Cc1cc(C)nc(SCc2nnc(SCC(=O)Nc3ccc(C)c(C)c3)n2Cc2ccco2)n1,33,0.6,-8*,43,0.7
O=C(CN1CCCN(S(=O)(=O)c2ccc(Br)cc2)CC1)Nc1ccc2cn[nH]c2c1,/,/,-0.077,/,/
SMILES,CYP2C19 inh,CYP2C9 activ,Cav3 T inh,CYP2C9 inhib,CYP2C19 activ
CCn1c(=O)cc(SCC(=O)Nc2ccc(Cl)cc2)c2ccccc21,-15,1.1,-0.018,-12,1.1
Cc1ccc(S(=O)(=O)NNC(=O)c2sc3nc(C)cc(C)c3c2-n2cccc2)cc1,81*,0,-3.8,99*,0.2
CC(C)NC(=O)c1cccc(Cn2cc(Cl)cn2)c1,5,0.7,-0.89,26,0.9
COc1ccc(OC)c(/C=C/C(=O)c2ccc(Cl)cc2)c1,9,0.8,-2.8,21,0.9
COc1ccc(NS(=O)(=O)c2ccc(NS(=O)(=O)c3ccc(C)cc3)cc2)nn1,-3,0.3,/,66*,1
Cc1ccc(S(=O)c2ccc(C)cc2)cc1,32,1,0.019,2,0.7
CCOC(=O)C1=C(C)OC(N)=C(C#N)C1c1cc2c(cc1Br)OCO2 (centres undefined),93*,0.6,-1,42,0.1
COc1ccccc1C(c1nnnn1Cc1ccccc1)N1CCC(C(N)=O)CC1 (centres undefined),/,/,-1.1,/,/
O=C(Cc1ccc(Br)cc1)c1ccc(O)cc1O,71*,0.5,-8.6*,54*,0.3
O=C(CCCCn1c(=O)c2ccccc2n(CC(=O)NC2CCCC2)c1=O)NC1CCCC1,18,0.4,/,62*,0.8
COC(=O)CSc1nnc(C)n1-c1cccc(C#N)c1,-23,1.2,0.82,-18,1.2
CCC(C)NC(=O)CO/N=C/c1ccc(C(=O)OC)cc1 (centres undefined),31,0.3,0.29,69*,0.7
COc1ccc(CNC(=O)C2COc3ccccc3O2)c(OC)c1 (centres undefined),78*,0.9,/,5,0.2
CCCCn1c(CN2C(=O)c3ccccc3C2=O)nc2ccccc2c1=O,6,0.7,/,28,0.9
CC1(C)N=C(SCC(=O)Nc2ccc(Cl)cc2)C(c2ccc(Cl)cc2)=N1,38,0.6,-0.76,40,0.6
CN(C)c1ccc(CNC2CC(C)(C)NC(C)(C)C2)cc1,-17,1.2,-0.55,-19,1.2
CCCCCCCNC(=O)COc1ccc2c(c1)C(=O)CC(C)(C)O2,88*,0,-1.9,96*,0.1
CCOC(=O)C1(CC)NC(c2cccc(F)c2)C2C(=O)N(CC)C(=O)C21 (centres undefined),/,/,1.2,/,/
O=C(CCCCCn1c(=O)[nH]c2ccsc2c1=O)NCc1cccs1,38,0.2,0.071,81*,0.6
NC(=O)C1CCN(C(=O)CN2CCc3ccccc32)CC1,11,1,0.002,0,0.9
COc1ccc2cc(/C=C/C(=O)c3ccco3)c(Cl)nc2c1,12,0.9,/,14,0.9
COc1ccc(-c2noc(CCCOc3ccccc3)n2)cc1OC,90*,0.2,-0.038,79*,0.1
CCCN(CCC)C(=O)CSc1nc2ccccc2c(=O)n1C1CCCC1,31,0.4,-5.6*,65*,0.7
CC1CN(CCC(=O)Nc2ccc3c(c2)CCC3)CC(C)O1 (centres undefined),52*,0.9,0.92,8,0.5
Cc1cc(C)cc(N(C(=O)c2ccc3c(c2)OCO3)C2C=CS(=O)(=O)C2)c1 (centres undefined),54*,1.1,-0.082,-13,0.5
c1ccc(Nc2ccc3c4c(cccc24)CC3)cc1,/,/,-0.93,/,/

# High-throughput results: PubChem BioAssay, several laboratories
